High-throughput results (PubChem)
HNF4A DNA FP: change in binding of human HNF4A to DNA, primary screen, biochemical, fluorescence polarization, FITC-DNA; Hepatocyte nuclear factor 4-alpha (Homo sapiens), P41235; 1 h; activity change, % at 10 µM; actives 0.3% (n = 360,000); AID 1224865, 2016; in the data active = activity change above about 30%, passing the limit was not always enough
Fh CTSL1 inh: Fasciola hepatica cathepsin L1 inhibitors, primary screen, counter-screen for PFM18AAP inhibitor project, biochemical, QFRET, fluorogenic peptide substrate; inhibition, % at 5.96 µM; recombinant F. hepatica cathepsin L1, Z-Leu-Arg-MCA fluorescence; actives 0.49% (n = 300,000);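 active = inhibition above the mean of all tested compounds plus 3 SD, set per screening campaign, cut at about 17% in these data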;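 note: 0% = plate median of test compound wells and 100% = 1 µM Z-Phe-Ala-diazomethylketone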
Rpn11 inh: Rpn11 (PSMD14) deubiquitinase inhibitors, primary screen, biochemical, fluorescence polarization, uHTS; 26S proteasome non-ATPase regulatory subunit 14 (Homo sapiens), O00487; human 26S proteasome, Ub4-pepOG fluorescence polarization; 20S core pre-blocked with epoxomicin; inhibition, % at 20 µM; actives 0.59% (n = 360,000); AID 588493, 2011;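 active = inhibition at 20 µM, scaled to each plate's controls, above about 33%, limit read from the data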
Target sequence (O00487 whole entry, looked up): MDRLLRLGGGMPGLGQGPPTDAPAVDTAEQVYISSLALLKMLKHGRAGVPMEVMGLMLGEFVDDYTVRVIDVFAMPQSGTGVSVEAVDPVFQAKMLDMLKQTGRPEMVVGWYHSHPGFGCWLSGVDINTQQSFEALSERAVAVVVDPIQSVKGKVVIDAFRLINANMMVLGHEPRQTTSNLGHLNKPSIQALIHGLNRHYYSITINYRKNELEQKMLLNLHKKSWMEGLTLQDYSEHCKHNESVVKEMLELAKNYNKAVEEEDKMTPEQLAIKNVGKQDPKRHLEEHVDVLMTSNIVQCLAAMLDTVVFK
PHOSPHO1 block: PubChem AID 1565; recombinant PHOSPHO1, absorbance phosphatase assay; inhibition, % at 13.3 µM; actives 1.1% (n = 290,000); in the data active = inhibition above about 60%
Target sequence (Q8TCT1 whole entry, looked up): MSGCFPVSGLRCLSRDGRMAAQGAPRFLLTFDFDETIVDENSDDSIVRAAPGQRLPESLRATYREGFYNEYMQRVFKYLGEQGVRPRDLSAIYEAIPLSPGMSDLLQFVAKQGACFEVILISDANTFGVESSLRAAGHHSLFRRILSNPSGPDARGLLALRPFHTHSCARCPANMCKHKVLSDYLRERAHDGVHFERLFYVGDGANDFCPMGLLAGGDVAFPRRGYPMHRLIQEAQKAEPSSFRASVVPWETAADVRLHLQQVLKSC
NRP1-CendR mod: modulators of CendR peptide binding to NRP-1, primary screen, biochemical, fluorescence polarization, uHTS; inhibition, % at 25 µM; FAM-RPARPAR peptide binding to NRP-1; actives 0.85% (n = 360,000); Neuropilin-1 (Homo sapiens), O14786; AID 602438, 2012;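 active = inhibition or corrected inhibition above about 18%, plus a signal ratio from 0.5 to 1.5, limit read from the data, passing the limit was not always enough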
TPT1 inh: Candida albicans TPT1 enzyme inhibitors, primary screen, biochemical, fluorescence polarization; tRNA 2'-phosphotransferase TPT1 (Candida albicans SC5314); recombinant caTPT1, FP RNA substrate dephosphorylation; inhibition, % at 5 µM; actives 0.81% (n = 300,000); AID 1962, 2009;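 active = inhibition above the mean of all tested compounds plus 3 SD, set per screening campaign, cut at about 24% in these data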;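 note: plate controls were DMSO alone for no effect and ferristatin control at 100 nM for full effect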
Active calls of the source: *; / = no result given. An excerpt weighted towards active compounds, which were near 3.3% of everything screened.

SMILES	HNF4A DNA FP	Fh CTSL1 inh	Rpn11 inh	PHOSPHO1 block	NRP1-CendR mod	TPT1 inh
CCC(C)C(=O)Nc1nc(C)c(-c2csc(Nc3ccccc3OC)n2)s1 (centres undefined)	2.9	-0.7	2.3	74.3*	-15.9	4.4
CCCCCCCCCOC(=O)C(CC(=O)O)N1CCOCC1 (centres undefined)	0.3	0.3	-3.7	11.5	32.1*	-0.3
O=C(COC(=O)c1ccc(N2CCCC2=O)cc1)c1ccccc1	3.2	0.1	1.4	31.0	28.3*	0.3
C[C@H](CO)N1C[C@H](C)[C@@H](CN(C)C(=O)Nc2ccccc2)Oc2ccc(NS(=O)(=O)c3cn(C)cn3)cc2C1=O	-5.0	/	-4.3	/	-5.8	/
COc1ccc(C(=O)NNC(=O)C(NC(=O)c2ccccc2NC(=O)c2ccco2)C(C)C)cc1 (centres undefined)	-1.1	-1.3	-0.3	6.3	-5.0	2.3
CN(C)CCNc1c2c(nc3ccccc13)CCC2	0.0	-1.1	1.5	35.7	1.7	3.6
CCN(CC)c1ccc(NC(=O)/C=C\c2ccccc2Cl)cc1	-2.5	-1.0	6.4	69.3*	-4.2	-0.4
Cc1ccn2c(NC3CCCCC3)c(-c3ccc(SC4CCCCC4)cc3)nc2c1	54.2*	/	/	/	-72.4	/
CCS(=O)(=O)N1Cc2cc(C(=O)N(C)C)nc(-c3cccc(-c4ccc(F)cc4)c3)c2[C@@H]1CCO	1.1	/	/	/	4.4	/
CCC(CC)c1nnc(NC(=O)c2cccc(S(=O)(=O)N3CCOCC3)c2)s1	0.5	/	2.9	/	25.9*	/
CC(=O)OCC1OC(OCc2cn(C[C@H]3CC[C@H](Cn4cc(COC5OC(COC(C)=O)C(OC(C)=O)C(OC(C)=O)C5OC(C)=O)nn4)O3)nn2)C(OC(C)=O)C(OC(C)=O)C1OC(C)=O (some centres undefined)	-0.4	-0.2	0.5	-35.5	19.4*	2.3
CC(O)c1c(OCc2ccccc2)ncnc1OCc1ccccc1 (centres undefined)	1.6	4.1	-0.6	18.0	-1.6	-0.1
O=C(c1ccc(Cl)cc1Cl)N1CCC(C(=O)N2CCOCC2)CC1	0.0	-1.8	-0.5	10.5	0.9	-1.1
Cc1cc(C)c(NC(=O)c2ccccc2CCc2ccccc2)c(C)c1	2.2	17.1*	0.1	1.0	-1.5	-1.2
Cc1ccccc1CN(C)CC(=O)Nc1cccc(S(=O)(=O)N(C)c2ccccc2)c1	-6.1	6.0	14.7	61.5*	-0.2	1.2
COc1ccc(NC(=O)CC2C(=O)N(C)C(=S)N2Cc2ccncc2)cc1 (centres undefined)	0.1	-2.4	-6.0	-150.6	-21.8	-1.2
COc1ccccc1N1CCN(C2CCCN(C(=O)c3ccccn3)C2)CC1 (centres undefined)	0.2	-1.9	4.6	19.9	5.8	1.8
COc1ccccc1NC(=O)C1CCN(S(=O)(=O)c2ccc3c(c2)NC(=O)C(C)S3)CC1 (centres undefined)	12.9	2.7	18.8	12.1	-25.6	5.7
COc1ccc(C2=NN(CN3C(=O)C(=O)c4ccccc43)C(c3cccc([N+](=O)[O-])c3)C2)cc1 (centres undefined)	-4.6	-2.5	0.5	19.5	8.8	1.6
Cc1cc(C)n(C2CC(=O)N(c3cc(Cl)cc(Cl)c3)C2=O)n1 (centres undefined)	6.5	-1.2	0.4	44.1	35.2*	2.3
CCN(CC)C(=O)C(=O)c1cn(CCOc2ccccc2)c2ccccc12	-1.0	-10.2	5.0	42.8	4.9	10.1
COc1ccc2[nH]c(=O)cc(C(=O)O)c2c1	-12.5	-0.1	0.3	-13.2	-3.8	2.7
O=C1CCCCN1CCC(=O)N1CCCC(N2CCN(c3cccc(Cl)c3)CC2)C1 (centres undefined)	3.0	1.4	-1.7	-32.5	25.3*	-1.3
COc1ccc(OCCSc2nnc3sc4ccccc4n23)cc1	2.3	11.1	-1.4	77.4*	-3.3	-2.4
CCCc1cc(=O)n2[nH]cnc2n1	1.9	-4.4	1.2	60.8*	-1.7	-4.6
SMILES	HNF4A DNA FP	Fh CTSL1 inh	Rpn11 inh	PHOSPHO1 block	NRP1-CendR mod	TPT1 inh
CCOC(=O)c1sc(NC(=O)c2ccncc2)c(C#N)c1C	0.3	19.5*	8.0	14.3	6.7	-2.6
NS(=O)(=O)c1ccc(-c2ccc(C=NC3CCS(=O)(=O)C3)o2)cc1 (centres undefined)	4.3	1.2	17.3	13.2	-24.5	6.1
CCOc1ccc(NC(=O)CN2CCN(CC(=O)Nc3ccc(Cl)c(C(F)(F)F)c3)CC2)cc1	0.1	3.9	2.8	-0.5	21.2*	0.0
NS(=O)(=O)c1cccc(NC(=O)CCSc2ccc(Cl)cc2)c1	2.5	-0.4	-1.0	3.9	-1.2	-3.0
Cc1ccc(NC(=O)C2CCCN2C(=O)NC2CCCCC2)cc1C (centres undefined)	-2.0	-1.4	-0.5	1.2	27.6*	-2.0
O=C(CN1CCN(S(=O)(=O)c2ccc(Br)cc2)CC1)N/N=C/c1ccncc1	4.1	2.1	0.9	3.7	-16.2	0.6
COc1ccc(-c2noc(-c3ccccc3C(=O)N3CCOCC3)n2)cc1	1.4	0.1	2.4	14.4	25.5*	-2.3
CC(C)C(NC(=O)c1ccc2c(c1)OCO2)C(=O)N/N=C\c1ccco1 (centres undefined)	-0.4	-8.6	-3.2	64.8*	-14.3	-1.1
COc1cccc(OC)c1C(=O)N1CCOCC1	33.5*	4.2	-0.9	5.1	-12.6	-0.5
O=C(CCC(=O)N(CC(=O)NC1CCCCC1)Cc1ccccc1)Nc1ccccn1	-1.6	1.7	-4.0	2.0	-0.8	-2.6
COc1ccc(C2C(C#N)=C(SCC(=O)Nc3ccc(C)cc3)NC3=C2C(=O)CC(C)(C)C3)cc1 (centres undefined)	-1.7	3.3	3.5	88.7*	3.7	-0.4
CCC(=O)N[C@@H]1CC[C@@H](CCNC(=O)Nc2ccc(F)cc2)O[C@@H]1CO	1.8	/	/	/	-4.3	/
Cc1ccccc1OCC(=O)Nc1ccc(NC(=O)c2ccco2)cc1	-0.3	-5.2	-0.7	67.3*	-5.1	5.1
CCCn1c(-c2ccc(F)cc2)n[nH]c1=S	0.5	-1.5	1.8	91.3*	-17.0	-2.3
Cc1ccccc1NNC(=O)C(=O)NNc1ccccc1C	0.2	-0.1	0.1	67.6*	6.7	-2.8
O=C(Nc1ccccc1)Nc1nnc(-c2ccccc2)o1	1.0	5.8	3.0	3.9	40.2*	-0.5
Cc1ccc(S(=O)(=O)N2CCOCC2)cc1C(=O)NCc1ccccn1	4.9	/	-4.4	/	-4.3	/
CC(=O)Nc1cccc(-c2cc(N3CCN(CCO)CC3)n3nccc3n2)c1	2.8	/	-10.3	/	-6.2	/
Cc1n[nH]c(=S)c2nn(-c3cccc(Cl)c3)c(C)c12	/	/	/	-36.9	/	/
CCN(C[C@H]1N[C@@](Cc2ccccc2)(C(=O)OC)[C@H]2C(=O)N(C)C(=O)[C@@H]12)S(=O)(=O)c1ccc(C(C)(C)C)cc1	2.6	/	-0.5	/	4.6	/
CCOC(=O)N1CCN(c2ccc(O)cc2)CC1	-0.3	-1.7	-4.5	62.7*	-1.7	-5.7
